Only some compounds are listed: those with a hit (about 8.1% of all), similar ones and a draw of the others.
NOMO-1 viab: NOMO-1 AML cell viability reduction, primary screen, STK33 inhibitor project, CellTiter-Glo luminescence; NOMO-1 AML viability, 72 h; 7.5% of 37,000 active; inhibition, % (test concentration not listed); AID 2330, 2010; in the data active = inhibition above about 80%
MITF inh: inhibitors of MITF, primary screen, MITF inhibitor project, cell-based, luminescence; TRPM1 promoter luciferase, 24 h; inhibition, % (concentration not given with the values); 0.28% of 37,000 active; in the data active = inhibition above about 85%;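 note: human melanocyte line stably carrying TRPM1 promoter luciferase reporter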
PD-1 reverse act: activators reversing PD-1 mediated T-cell inhibition, primary screen, luminescence, primary human CD4 T cells, PD-L1 beads | CellTiter-Glo 96 h | activation, % (no concentration beside the values) | 29,000 tested, under 10 active | AID 2316, 2010; call rule not given here
Shh pathway inh: Hedgehog pathway signaling inhibitors, primary screen, luminescence, Shh-LIGHT2 cells, Gli-luciferase; Shh-LIGHT2 Gli-luciferase reporter, 30 h; inhibition, % (test concentration not listed); 2.1% of 22,000 active; AID 2313, 2010;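 active = mean inhibition across valid replicates above about 65%, limit read from the data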;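 note: pathway switched on by Shh-conditioned medium diluted 1 in 25 in low serum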
Numbers stand for hits; . = inactive; ? = inconclusive; / = no result given; ! = a repeat was not active.

SMILES	NOMO-1 viab	MITF inh	PD-1 reverse act	Shh pathway inh
N#C/C(=C\c1ccc(O)c(O)c1)C(=O)c1ccc(O)c(O)c1	.	.	.	.
COc1ccc(NC(=O)Cc2ccccc2[N+](=O)[O-])cc1OC	.	.	.	/
Cc1ccc(S(=O)(=O)N(C)C[C@@H]2Oc3c(NS(=O)(=O)c4c(C)noc4C)cccc3C(=O)N([C@@H](C)CO)C[C@@H]2C)cc1	.	.	/	89
COC(=O)C(NC(=O)c1ccc([N+](=O)[O-])o1)C(C)C (stereo unspecified)	113	.	/	/
CCOC(=O)c1c(CN(CC)CC)oc2ccc(OC)cc12	.	.	.	.
COC(=O)c1c(NC(=O)c2ccccc2N(C)S(=O)(=O)c2ccccc2)sc2c1CCCC2	117	.	.	/
O=c1[nH]c(=O)n(C2C[C@H](O)[C@@H](CO)O2)cc1C(F)(F)F (stereo partly specified)	108	.	/	.
C[C@@H]1CN([C@H](C)CO)C(=O)c2cccc(NC(=O)NC3CCCCC3)c2O[C@@H]1CN(C)Cc1ccc(-c2ccccc2)cc1	.	.	.	.
C[C@@H]1CCCCO[C@@H](CN(C)Cc2ccc(C(F)(F)F)cc2)[C@@H](C)CN([C@H](C)CO)C(=O)c2cc(NC(=O)Cc3ccccc3)ccc2O1	106	.	.	.
Cc1sc2ncn(CC(=O)Nc3ccc(Oc4ccccc4)cc3)c(=O)c2c1-c1ccccc1	.	.	.	/
CC(C)c1ccc2oc(-c3ccc(Cl)c(NC(=O)COc4ccc([N+](=O)[O-])cc4)c3)nc2c1	110.2	.	.	/
OC(CN1CCNCC1)Cn1c2ccc(Br)cc2c2cc(Br)ccc21 (stereo unspecified)	121	.	.	78!
CC1(O)CC(=O)c2c(ccc3c2C(=O)c2cccc(O)c2C3=O)C1 (stereo unspecified)	95.2	.	.	.
C[C@@H]1CN([C@@H](C)CO)C(=O)Cc2cc(NC(=O)c3ccncc3)ccc2O[C@@H]1CN(C)Cc1ccc(C(F)(F)F)cc1	.	.	/	.
Cc1ccc(S(=O)(=O)Nc2cccc3c2O[C@H](CN(C)Cc2ccc(Cl)c(Cl)c2)[C@H](C)CN([C@@H](C)CO)C3=O)cc1	103.9	.	/	.
CCOC(=O)c1cnc2c(OC)cccc2c1NC1CCCCC1	118	.	.	?
O=c1cc(-c2ccccc2)oc2c(O)c(O)ccc12	101.0	.	/	.
Cc1ccc(Cl)cc1N(CC(=O)Nc1ccc(I)cc1)S(C)(=O)=O	.	.	.	/
O=C1NC(=O)C(=Cc2ccc(-c3ccccc3)o2)C(=O)N1	125.9	.	.	.
C[C@@H]1CN([C@@H](C)CO)C(=O)c2cccc(NC(=O)Nc3ccc(C(F)(F)F)cc3)c2O[C@H]1CN(C)Cc1ccc(C(=O)Nc2ccccc2N)cc1	128.0	.	.	/
C[C@H]1CN([C@@H](C)CO)C(=O)Cc2cc(NC(=O)Nc3ccc4c(c3)OCO4)ccc2O[C@@H]1CN(C)Cc1ccc(C(=O)Nc2ccccc2N)cc1	.	.	.	/
C[C@@H]1CN([C@@H](C)CO)C(=O)c2cc(NS(C)(=O)=O)ccc2O[C@@H]1CN(C)C(=O)NC1CCCCC1	.	.	.	.
C[C@H](CO)N1C[C@H](C)[C@H](CN(C)S(=O)(=O)c2ccccc2)Oc2ccc(NC(=O)CCCN(C)C)cc2C1=O	.	.	.	.
